Bioassay records: PubChem BioAssay, National Center for Advancing Translational Sciences (NCATS)
The list is not random: actives were taken first. Their share in the collection is about 8.7%.
Pf growth 96h: P. falciparum growth inhibition at 96 hours; P. falciparum luciferase reporter growth, 96 h; Potency, µM (top dose mostly 28.7 µM), without a hit: at the highest dose activity change, negative = inhibition, actives largely listed as inhibitors; 320,000 tested, 6.9% active
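Cell-based qHTS: luciferase-tagged P. falciparum in erythrocytes (2% hematocrit, 0.05% parasitemia final) incubated with compounds for 96 hours, 37 C, 5% CO2; luciferase detection reagent then added and luminescence measured.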
Vaccinia Venus: vaccinia inhibition (Venus reporter) | 330,000 tested, 0.46% active | Potency, µM (top dose mostly 36.5 µM), inactives show at the highest dose activity change, negative = inhibition, most hits filed as inhibitors | Vaccinia virus Venus reporter expression, fluorescence; calls by dose curve; tested in A549 cells; also: nearly all actives have a fitted effect of over 30% in size
Pf growth 48h: P. falciparum growth inhibition at 48 hours (one generation). P. falciparum luciferase growth in erythrocytes, 48 h. 310,000 tested, 5.9% active. AID 504832. Potency, µM (series often up to 28.7 µM), inactives show at the highest dose activity change, negative = inhibition, actives largely listed as inhibitors
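Luciferase-expressing parasites in RBCs, 2% Hct / 0.1% parasitemia final; RPMI 1640 + 0.5% Albumax; 37 C, 5% CO2, one generation; luminescence read-out, lower signal = inhibition.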
Vaccinia mCherry: vaccinia inhibition (mCherry reporter) | Potency, µM (highest dose often 36.5 µM), without a hit: top-dose activity change, negative = inhibition, actives largely listed as inhibitors | Vaccinia virus mCherry reporter infection, fluorescence | 310,000 tested, 0.63% active | AID 720579; calls by dose curve; tested in A549 cells; also: nearly all actives have a fitted effect of over 35% in size
AMA1-RON2 inh: disrupts binding of P. falciparum AMA1 to RON2; AlphaScreen AMA1-biotinylated RON2 peptide binding; Potency, µM (doses to about 58.2 µM), without a hit: at the highest dose activity change, negative = inhibition, hits mostly inhibitors; 360,000 tested, 0.2% active; AID 720542;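 also: 0% = vehicle wells and -100% = peptide control; nearly all actives have a fitted effect of over 45% in size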
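AMA1 (3D7) with his tag at 25 nM final met compounds first, then biotinylated RON2 peptide at 25 nM; detection used donor plus acceptor beads, 10 µg/mL apiece, read by AlphaScreen after 30 min at room temperature.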
The depositor's hits bear a star; i = inactive; ? = inconclusive; . = no result given; ! = not active in a repeat; [ ] = dose if it differs, or a comment. Unless noted, calls follow the shape of the dose curve; as a rule, active = well fitted curve in the direction sought with a large enough effect; inconclusive = small, poorly fitted or top-dose-only effect, or another doubt; inactive = no such curve, though single readings can be large; an effect the other way counts as inactive or inconclusive. Unless noted, % is scaled to controls: 0 for no effect and ±100 for the full control effect; potency is read from the fitted curve at half-maximal effect.

SMILES	Pf growth 96h	Vaccinia Venus	Pf growth 48h	Vaccinia mCherry	AMA1-RON2 inh
COc1ccc(CCNC(=O)C(C)n2c(=O)cc(C(F)(F)F)c3c(C)nn(C)c32)cc1OC (stereo not given)	.	2.7%	.	-11.9%	.
COc1cc(-c2noc(CCC(=O)NC3CCCC3)n2)cc(OC)c1OC	5.1%	-5.5%	-12.4%	-10.8%	12.4%
CCc1noc(C)c1C(=O)Nc1cc(S(=O)(=O)N(CC)CC)ccc1N1CCOCC1	?	-11.4%	?	-14.9%	10.8%
Cc1ccc(C(=O)Nc2ccc(CC(=O)O)cc2)o1	.	.	12.1%	.	-0.8%
Cc1ccc(C)c(NC(=S)N2CCC(NC(=O)c3ccco3)CC2)c1	47.5%	-12.1%	0.7%	0.0%	10.1%
C#CCOCCOCCOCCNc1nc(N2CCN(C(=O)CCCCCCCCCCNC(=O)Cn3cc(C[C@@H](C)O)nn3)CC2)nc(N2CCN(C(=O)CCCCCCCCCCNC(=O)[C@@H]([C@H](C)O)n3cc(C)nn3)CC2)n1	0.0828µM*	?	0.0738µM*	-26.1%	8.9%
c1ccc(-c2oc3ncnc(NCCCn4ccnc4)c3c2-c2ccccc2)cc1	22.3%	-20.3%	13.1µM*	-29.6%	-28.2%
CC(C)NC(=S)N1CCC(Cc2ccccc2)CC1	14.7%	-18.5%	-6.0%	-2.1%	0.9%
Cc1ccc(S(=O)(=O)NC(C)C(c2cccs2)N2CCN(C)CC2)cc1 (stereo not given)	10.4µM*	-26.8%	-21.4%	-15.5%	-10.0%
COc1ccc(-c2cc(C(=O)N3CC(C)CC(C)C3)c3ccccc3n2)cc1 (stereo not given)	3.7µM*	-20.7%	2.94µM*	-4.3%	-1.0%
c1ccc(-c2c(-c3ccccc3)n(Cc3ccco3)c3ncnc(NCCCn4ccnc4)c23)cc1	2.08µM*	12.6µM*	.	?	?
CCOc1cc(NC(=S)NCC2CCCO2)c(OCC)cc1NC(=O)c1ccccc1 (stereo not given)	?	.	?	.	-10.2%
O=C(Cc1c(F)cccc1Cl)Nc1ccccc1N1CCCCC1	13.1µM*	.	0.0%	.	37.1%
CC(=O)c1c(C(C)=O)c(C)n(Cc2ccccc2)c1C	.	-18.6%	-25.7%	-15.1%	-1.2%
O=[N+]([O-])c1ccc(Sc2cccc[n+]2[O-])c2nonc12	0.828µM*	107.1%	2.94µM*	?	11.9%
O=c1oc(-c2ccccc2NS(=O)(=O)c2ccc3ccccc3c2)nc2ccccc12	10.4µM*	-7.2%	4.9%	-12.5%	0.0%
Cc1cc(C)cc(Nc2nc3ccccc3nc2-n2nc(C)cc2C)c1	.	-13.0%	.	-10.0%	.
O=C(Nc1nc(-c2ccccn2)cs1)c1ccc(-c2ccccc2F)o1	?	.	?	.	44.6%
Cn1c(C2CCC2)nc2cc(C(=O)N3CCOc4ccccc4C3)cc(NC(=O)C3CCCO3)c21 (stereo not given)	.	-4.3%	.	-18.2%	.
CC(=O)Oc1cc(C(=O)OCC(=O)N2CCc3ccccc3C2)cc(OC(C)=O)c1OC(C)=O	.	-9.6%	.	i	0.316µM*
COc1ccc(NC(=O)c2c(NC(=O)CNCC(C)C)sc3c2CCC3)c(OC)c1	-3.6%	-19.3%	9.28µM*	i	56.9%
CC[C@H]1OC(=O)[C@H](C)[C@@H](O[C@H]2C[C@@](C)(OC)[C@@H](O)[C@H](C)O2)[C@H](C)[C@@H](O[C@@H]2O[C@H](C)C[C@H](N(C)C)[C@H]2O)[C@](C)(O)C[C@@H](C)C(=O)[C@H](C)[C@@H](O)[C@]1(C)O	?	-9.1%	-0.1%	-12.7%	14.9%
COC(=O)C1=C(c2ccccc2OCc2ccccc2)C[C@@H]2CC[C@H]1N2C(=O)NCc1ccc([N+](=O)[O-])cc1	?	?	11.7µM*	-21.7%	41.6%
O=C(CN(CCCN1CCOCC1)C(=O)Cn1nnc(-c2ccc(F)cc2)n1)NC1CCCCC1	1.3%	.	-12.8%	.	9.3%
COc1cc(CC(NC(C)=O)C(=O)NC2CCN(c3nc(OC)nc(OC)n3)CC2)cc(OC)c1 (stereo not given)	5.22µM*	0.6%	13.1µM*	-16.2%	3.9%
SMILES	Pf growth 96h	Vaccinia Venus	Pf growth 48h	Vaccinia mCherry	AMA1-RON2 inh
O=C1COc2cc(S(=O)(=O)CCC(=O)N3CCN(c4cccc(Cl)c4)CC3)c(Cl)cc2N1	.	-4.0%	.	-14.1%	.
O=C(CC1N=C2c3ccccc3N=C(SCC(=O)Nc3ccccc3F)N2C1=O)NCc1ccc2c(c1)OCO2 (stereo not given)	.	-2.8%	.	4.8%	.
COc1cc(O)c(C(CCN2CCN(c3ccccc3)CC2)c2ccc(N(C)C)cc2)c(OC)c1 (stereo not given)	0.657µM*	-14.8%	0.828µM*	?	11.2µM*
CC(=O)N1CCOc2cc(S(=O)(=O)NCc3ccc(C)cc3)c(C)cc21	.	-16.1%	.	-9.1%	.
O=C(C1=C[C@@H](c2ccc(C(F)(F)F)cc2)C[C@@H](OCc2ccc(CO)cc2)O1)N1CCN(Cc2ccc3c(c2)OCO3)CC1	2.33µM*	?	?	-9.9%	-18.6%
CCOc1ccc(C2C(C#N)=C(C)NC3=C2C(=O)c2ccccc23)cc1 (stereo not given)	9.28µM*	.	.	.	8.0%
COc1ccc(S(=O)(=O)Nc2cc3c4c(oc3c3ccccc23)CCCC4=O)cc1	9.28µM*	?	.	?	7.9%
O=C(NC1CCCCCC1)c1ccc([N+](=O)[O-])s1	9.28µM*	-3.9%	?	?	-2.1%
CCc1ccc(-c2nc(CS(=O)CC(=O)NCCc3ccc(Cl)cc3)c(C)o2)cc1 (stereo not given)	.	-12.1%	.	-10.6%	.
CCc1nn(CC(=O)Nc2c(C)cccc2C)c(=O)c2cc3sccc3n12	.	-3.7%	.	5.6%	.
CC1=C(C(=O)OCC(C)C)C(c2ccsc2)C2=C(CCCC2=O)N1 (stereo not given)	8.28µM*	-16.0%	13.1µM*	-1.2%	2.7%
CCCCn1c(C)cc2c(c1=O)C1O[C@](c3ccc(OC)cc3)(Cc3cc(OC)c(OC)cc31)O2	1.51µM*	.	?	.	.
CCN1CCN(C(=O)Cc2coc3ccc4ccccc4c23)CC1	.	-5.7%	-6.1%	-28.6%	-15.9%
FC(F)(F)c1cccc(N2Cc3ccccc3C2)c1	45.8%	-11.9%	13.1µM*	i	1.1%
O=C(CCl)c1ccc2c(c1)CCCC2	.	-23.2%	.	-17.5%	.
Cc1nnc(-c2ccccc2)c(=O)n1/N=C/c1c(O)ccc2ccccc12	4.15µM*	?	?	3.16µM*	-26.1%
O=C(c1ccccc1Br)N(Cc1ccco1)Cc1ccco1	.	-4.1%	.	5.3%	.
COc1cc(C)cc2oc(=O)c(CC(=O)N3CCN(C(=O)C4COc5ccccc5O4)CC3)c(C)c12 (stereo not given)	0.8%	.	?	.	-2.1%
